Hsp90 Hop PPI: qHTS Assay for Disrupters of an Hsp90 Co-Chaperone Interaction. Hsp90 C-terminal peptide / TPR2A (Hop) interaction, human. AlphaScreen TPR2A-His6 binding biotin-Hsp90 C-terminal peptide. Potency, µM (series often up to 57 µM), for inactives: at the highest dose activity change, negative = inhibition. 71,000 tested, 0.44% active. AID 595, 2007; active = well fitted curve in either direction with a large enough effect; inconclusive = small, poorly fitted or top-dose-only effect, or another doubt; note: % is set by controls: 0 for no effect and ±100 for the full control effect
HEK293 cAMP cs: qHTS Assay for Agonists of the Thyroid Stimulating Hormone Receptor: Activators of Intracellular cAMP Concentrations in Parental HEK 293; Potency, µM (top dose mostly 57.1 µM), for inactives: at the highest dose activation, most hits filed as activators; parental HEK293 CNG cAMP sensor, membrane potential fluorescence; AID 938, 2007; 73,000 tested, 2.5% active; active = well fitted activation curve with a large enough effect; inconclusive = small, poorly fitted or top-dose-only effect; inactive = no such curve, though single readings can be large or run the other way; note: % of control where 0% means no effect; nearly all actives have a fitted effect of over 55% in size
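Counterscreen for endogenous-receptor signalling: CNG-channel HEK 293 cells report cAMP rise by membrane depolarization. After 60 min dye equilibration with 100 uM RO 20-1724, compounds incubated 30 min before bottom-read fluorescence at 590 nm.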
CRE Fsk mod: Cell signaling CRE-BLA (Fsk stim); CHO CRE-bla reporter (cAMP response element driving beta-lactamase), forskolin EC10, beta-lactamase ratio; AID 662, 2007; Potency, µM (top dose mostly 38.2 µM), inactives show at the top dose activity change, negative = inhibition, usual class: activators; 71,000 tested, 2.5% active; active = well fitted activation curve with a large enough effect in the signal ratio, with a control signal flat, not every such curve was filed as active; inconclusive = small, poorly fitted or top-dose-only effect, or effect the other way, or a change in a side signal; the % refers to the signal ratio; note: % of control where 0% means no effect
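CRE-bla CHO reporter cells treated with compound titration plus EC10 NKH 477 (water-soluble forskolin), incubated 3 h at 37 °C; CCF4 loading 2 h at room temperature, 460/530 nm emission ratio read, AC50 values derived for positive or negative modulators.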
IkB signaling: IkB Signaling; 110,000 tested, 0.04% active; Potency, µM (highest dose often 57.1 µM), inactives show top-dose IkBa stabilization activation; AID 445, 2006; ABC-DLBCL IkBa-CBG/CBR dual luciferase ratio, 4 h; response scale: scaled: untreated 0%, proteasome inhibitor 100%; active = well fitted curve in the direction sought with a large enough effect in the signal ratio, not every such curve was filed as active; inconclusive = small, poorly fitted or top-dose-only effect, or a change in a side signal; the % refers to the signal ratio;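 note: the direction sought is a rising ratio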
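Curves were fitted separately to fusion (green), unfused (red) and ratio luminescence, then classed by r2, magnitude and activity. Cells: OCI-Ly3, 4 h compound plus doxycycline at 37C; 10 uM MG-132 defined full response.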
TSHR agonist: qHTS Assay for Agonists of the Thyroid Stimulating Hormone Receptor; Thyrotropin receptor (Homo sapiens), P16473; Potency, µM (titrated, usually from 57.1 µM), for the others: at the top dose activation, most hits filed as activators; 73,000 tested, 0.48% active; HEK293-CNG-TSHR cells (CNG channel as cAMP sensor), membrane potential dye, cAMP; active = well fitted activation curve with a large enough effect in the main read-out, with a control signal flat, not every such curve was filed as active; inconclusive = small, poorly fitted or top-dose-only effect, or a change in a side signal; inactive = no such curve, though single readings can be large or run the other way; % of control where 0% means no effect;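 note: the control signal comes from parental cells without the receptor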
Target sequence (P16473 whole entry, looked up): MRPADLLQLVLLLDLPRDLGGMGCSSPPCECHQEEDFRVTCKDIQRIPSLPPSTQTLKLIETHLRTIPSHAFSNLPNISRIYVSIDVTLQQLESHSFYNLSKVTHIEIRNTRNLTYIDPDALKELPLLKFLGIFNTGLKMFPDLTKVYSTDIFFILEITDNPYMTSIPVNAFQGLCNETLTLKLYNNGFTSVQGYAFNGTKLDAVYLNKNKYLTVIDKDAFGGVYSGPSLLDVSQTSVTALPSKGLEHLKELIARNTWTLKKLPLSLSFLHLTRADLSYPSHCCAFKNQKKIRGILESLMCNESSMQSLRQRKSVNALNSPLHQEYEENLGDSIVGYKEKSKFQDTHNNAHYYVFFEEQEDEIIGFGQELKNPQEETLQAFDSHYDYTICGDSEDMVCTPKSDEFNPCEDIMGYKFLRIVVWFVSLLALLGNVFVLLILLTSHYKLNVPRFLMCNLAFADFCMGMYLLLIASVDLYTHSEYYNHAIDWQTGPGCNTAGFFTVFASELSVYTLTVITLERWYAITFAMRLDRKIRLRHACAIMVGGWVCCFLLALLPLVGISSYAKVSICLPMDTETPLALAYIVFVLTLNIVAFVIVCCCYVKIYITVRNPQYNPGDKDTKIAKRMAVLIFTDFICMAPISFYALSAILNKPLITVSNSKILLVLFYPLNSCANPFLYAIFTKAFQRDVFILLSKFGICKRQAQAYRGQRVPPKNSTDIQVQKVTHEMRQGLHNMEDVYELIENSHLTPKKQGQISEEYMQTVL
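cAMP rise detected as CNG-channel membrane depolarization by fluorescent dye (emission 590 nm), 30 min after compound, following 60 min dye loading containing 100 uM RO 20-1724 at room temperature. Cells: TSHR/CNG HEK 293, with parental CNG HEK 293 as control.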
Active calls of the source: *; ? = inconclusive; / = not tested or not shown; [ ] = another dose, or the depositor's remark. Most compounds without a hit are left out; they make up all but 3.5% or so of the library. Potency is the fitted concentration of half-maximal effect.

SMILES	Hsp90 Hop PPI	HEK293 cAMP cs	CRE Fsk mod	IkB signaling	TSHR agonist
O=C(Nc1cccc2c1CCCC2)c1ccc(Br)o1	-1.6%	25.1µM*	1.7%	1.2%	?
COC(=O)c1cc2sc(C)cc2n1Cc1ccc(Br)cc1F	/	/	/	0.1%	/
Clc1c(CSc2nc3ccccc3o2)nc2sccn12	-1.7%	31.6µM*	?	1.3%	?
COc1ccc(NC(=O)c2oc3ccccc3c2NC(=O)COc2ccccc2OC)c(OC)c1	2.3%	6.8%	3.5%	-0.3%	7.6%[11.4 µM]
CCc1ccccc1NC(=O)CSc1nc2c(oc3ccccc32)c(=O)n1C	/	/	/	-2.1%	/
CCn1cc(C2=NOC(C(=O)Nc3ccc4c(c3)OCO4)C2)c(C)n1 (stereo not drawn)	/	1µM*	/	/	?
CC1(C)Cc2c(C#N)c(N3CCCC3)nc(-c3ccco3)c2CO1	25.1µM*	5.3%	?	?	11.7%
Cc1cccc(OCc2nnc(SCc3cc(=O)n4cc(Br)ccc4n3)o2)c1	0.9%	12.6µM*	?	?	?
Oc1[nH]c2ccccc2c1C1=NCCCC1	-10.2%	-30.7%	15.8µM*	-1.0%	?
C[C@@]12CCC(=O)C=C1CC[C@@H]1[C@@H]2[C@H](O)C[C@]2(C)[C@@H]1CC[C@]2(O)C(=O)COC(=O)CCC(=O)O	-6.8%	?	3.8%	0.126µM*	?
COC(=O)C/C=C\[C@@H](C)[C@@H](/C=N\OC[C@@H]1O[C@H](c2ccccc2)C=C[C@@H]1Oc1ccc(OC)cc1)NS(=O)(=O)c1ccc(C)cc1	/	0.0%[11.4 µM]	/	/	-2.9%[11.4 µM]
CCCn1c(=NC(=O)c2ccco2)c(C(=O)OCC)cc2c(=O)n3ccccc3nc21	-2.2%	-14.4%	7.94µM*	0.9%	-13.1%
CCOC(=O)N1CCN(C(=O)c2ccc3nc4ccc(Cl)cc4c(=O)n3c2)CC1	3.7%	5.7%	0.0501µM*	-0.3%	10.3%
O=C(NCc1ccc2c(c1)OCO2)c1ccc2snnc2c1	3.6%	7.94µM*	?	2.0%	?
CNC(=O)c1cc2c(cn1)[nH]c1ccccc12	-4.6%	?	?	1.0%	?
N#C/C(=C\c1ccc(O)c(O)c1)C(=O)c1ccc(O)c(O)c1	?	-6.5%	-4.2%	-10.0%	3.6%
CC(=O)N(C(C)=O)c1ncc2c([nH]c3ccccc32)c1C#N	-3.0%	25.1µM*	-12.2%	4.9%	?
Cc1cc([C@](C)(N)C(=O)O)ccc1P(=O)(O)O	4.6%	-2.6%	-3.6%	0.7%	0.3%
CC(=O)NCCNc1nc(-c2cccc(NS(C)(=O)=O)c2)nc2ccccc12	-4.1%	-4.5%	?	-7.2%[11.4 µM]	16.7%
CN1CCN(c2ncc3nc(-c4cccc(C#N)c4)c(=O)n(C)c3n2)CC1	-2.1%	?	12.6µM*	-1.4%[11.4 µM]	?
Cc1noc(C)c1Cn1nc(C(=O)O)c2ccccc2c1=O	1.8%	15.3%	?	-1.1%	/
CCc1nc(SCC(=O)Nc2nccs2)c2oc3ccccc3c2n1	-3.3%	17.5%	1.26µM*	-1.1%	-2.9%
c1ccc2c(CSCc3cccc4ccccc34)cccc2c1	15.9%[11 µM]	8.4%[11.4 µM]	5.9%[7.6 µM]	-0.8%[11.4 µM]	6.9%[11.4 µM]
COc1ccc(OC)c(NC(=O)CN(c2ccc(OC)c(Cl)c2)S(C)(=O)=O)c1	-10.7%	0.4%	5.01µM*	2.0%	20.9%
Cc1ccc(Cl)cc1N1CCN(C(c2ccc(C#N)cc2)c2nnnn2C2CCCC2)CC1 (stereo not drawn)	3.6%	1.26µM*	5.6%	1.2%	?
COc1cc(NC(=O)Cn2c(=O)n(CC(=O)NCCc3ccc(OC)c(OC)c3)c(=O)c3sccc32)cc(OC)c1	/	/	/	4.3%	/
CCc1ccc(-n2c(Cc3ccccc3)nnc2SCc2nc(-c3cccs3)no2)cc1	/	/	/	3.9%	/

Source: PubChem
